# Test results reported in PubChem BioAssay.
# Calls of active or inactive are those of the source.
# Key:
# Albumin (Bos taurus) = Albumin (Bos taurus) (UniProt P02769); experiment: compounds binding labelled BSA control protein – biochemical, small-molecule microarray, Alexa647 label, 635/667 nm fluorescence, artefact control for SMM control protein annotation, profiling panel (AID 1118); conditions: BSA-A647 binding, fluorescence 635 nm, higher = more signal;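 further: score merges 667 nm emission intensity and signal-to-noise per printed compound spot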
# [1] = probe aXIP binding to arrayed compounds – biochemical, NeuroSMM set, 635/667 nm fluorescence, primary screen (AID 1119); conditions: small-molecule microarray, higher = more signal, called active from +8 up or from −8 down;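 further: probe is the protein aXip251-270 applied at 1 µg/mL to compound-printed slides; binding of probe to printed compounds measured as 667 nm fluorescence plus signal to noise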
# [2] = probe aNOTCH3 binding on compound microarray – biochemical, small-molecule microarray, 635/667 nm fluorescence, primary screen (AID 1120); conditions: higher = more signal;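 further: probe is a biotin-tagged antibody raised against NOTCH3 rather than NOTCH3 protein; score merges spot fluorescence near 667 nm with spot signal to noise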
# [3] = probe aNOTCH2 binding on compound microarray – biochemical, small-molecule microarray, 635/667 nm fluorescence, primary screen (AID 1121); conditions: higher = more signal;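 further: score merges feature fluorescence read at 667 nm with its signal to noise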
# [4] = biological target: Carbonic anhydrase 2 (Homo sapiens) (UniProt P00918); experiment: compounds binding carbonic anhydrase 2 – biochemical, small-molecule microarray, Alexa647-labelled CAII, profiling panel (AID 1122); conditions: CAII-A647 binding fluorescence, higher = more signal
# [5] = COS7 lysate on small-molecule microarray, probe aHis, 635 nm (AID 1123); conditions: COS7 cell lysate, fluorescence, higher = more signal;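 further: z-score combines 667nm fluorescence intensity with signal-to-noise per printed compound spot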
# [6] = probe aLAP1 signal on lysate-treated microarray – cell lysate, small-molecule microarray, COS7 lysate, primary screen (AID 1124); conditions: probe aLAP1, fluorescence, higher = more signal;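 further: lysate comes from COS7 cells expressing LAP1 and is applied at 0.3 µg/mL; score merges spot fluorescence near 667 nm with signal-to-noise over triplicate slides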
# Sam68 (KHDRBS1) = experiment: compounds binding KHDRBS1 protein – biochemical, small-molecule microarray, 635 nm fluorescence, primary screen (AID 1125); conditions: higher = more signal;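 further: score merges 667 nm channel intensity with signal to noise over triplicate slides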
# [7] = system: Chordin-like protein 2 (CHRDL2); experiment: compounds binding chordin-like 2 – biochemical, small-molecule microarray, 635 nm fluorescence, primary screen (AID 1126); conditions: fluorescence 635 nm, higher = more signal;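 further: printed compound slides probed with Chrdl2 protein at 4 µg/mL for 1 h at 4 C; score merges 667 nm emission intensity with signal to noise over three replicate slides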
# [8] = biological target: Concanavalin-A (Canavalia ensiformis) (UniProt P02866); experiment: compounds binding concanavalin A lectin – biochemical, small-molecule microarray, Alexa647 label, 635 nm, artefact control for SMM control protein annotation, primary screen (AID 1127); conditions: ConA-A647 binding fluorescence, higher = more signal;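 further: z combines 667 nm emission intensity with signal-to-noise across three replicate slides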
# Chain of Concanavalin-A (Canavalia ensiformis) (P02866 whole entry, looked up): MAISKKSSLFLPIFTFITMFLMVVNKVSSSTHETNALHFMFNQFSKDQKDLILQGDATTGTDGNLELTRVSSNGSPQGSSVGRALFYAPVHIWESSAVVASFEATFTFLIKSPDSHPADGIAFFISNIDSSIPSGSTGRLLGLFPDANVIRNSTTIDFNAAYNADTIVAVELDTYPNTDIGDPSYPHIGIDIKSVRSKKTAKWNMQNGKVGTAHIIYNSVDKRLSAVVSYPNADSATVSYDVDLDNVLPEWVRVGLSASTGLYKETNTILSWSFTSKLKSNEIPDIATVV
# Chain of Albumin (Bos taurus) (P02769 whole entry, looked up): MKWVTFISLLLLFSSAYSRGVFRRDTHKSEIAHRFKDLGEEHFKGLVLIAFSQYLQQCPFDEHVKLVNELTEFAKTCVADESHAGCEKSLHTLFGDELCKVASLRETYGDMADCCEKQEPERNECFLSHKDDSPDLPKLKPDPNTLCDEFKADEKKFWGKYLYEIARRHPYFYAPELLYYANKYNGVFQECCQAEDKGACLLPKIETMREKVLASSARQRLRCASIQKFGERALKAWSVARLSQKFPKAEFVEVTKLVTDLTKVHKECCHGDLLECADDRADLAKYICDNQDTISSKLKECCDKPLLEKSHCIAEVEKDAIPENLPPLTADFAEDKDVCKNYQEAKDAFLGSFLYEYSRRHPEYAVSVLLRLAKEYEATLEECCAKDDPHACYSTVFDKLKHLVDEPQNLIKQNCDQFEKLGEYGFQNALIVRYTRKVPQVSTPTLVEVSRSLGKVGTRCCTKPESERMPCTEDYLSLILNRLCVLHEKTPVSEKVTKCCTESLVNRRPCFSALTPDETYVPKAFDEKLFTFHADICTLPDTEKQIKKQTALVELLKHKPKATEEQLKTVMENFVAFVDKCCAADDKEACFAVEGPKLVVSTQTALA
SMILES,composite z-score (Albumin (Bos taurus)),composite Z-score [1],composite z-score [2],composite z-score [3],composite z-score [4],composite z-score [5],composite z-score [6],composite z-score (Sam68 (KHDRBS1)),composite z-score [7],composite z-score [8]
O=C(CS)NCCCCCNC(=O)[C@@H]1C[C@@H]2C(=O)N[C@@H](Cc3ccccc3)C(=O)N2[C@@H]1c1ccc(O)cc1,-0.814,0.346 (inactive),-0.0647,-0.0756,0.674,1.37,0.154,1.3,0.617,0.874
CC(CCC(=O)OC[C@H]1O[C@H](C#Cc2ccccc2)C=C[C@@H]1Oc1ccc(C)cc1)=NOC[C@@H](O)[C@H]1O[C@@H]2OC(C)(C)O[C@@H]2[C@H]1O,-0.326,-0.404 (inactive),-0.2,-0.187,-0.023,-0.282,0.137,0.14,-0.532,-0.614
CCOC(=O)CCN1C(=O)[C@H]2[C@H]3[C@H](O)[C@H](O)CC(=NNC(=O)OCc4ccc(OC)cc4)[C@@H]3CC[C@H]2C1=O,0.0708,0.101 (inactive),-0.153,-0.104,0.244,1.31,-0.239,0.427,0.388,1.09
CS(=O)(=O)CCOC(=O)C1=CC(CCCO)=CC(c2cccs2)N(Cc2cccc(OC(F)(F)F)c2)C=C1C(=O)OCCS(C)(=O)=O (stereo not given),1.03,0.0987 (inactive),0.106,-0.0358,0.809,1.1,0.678,1.18,-0.607,1.16
COc1ccc(O[C@H]2C=C[C@@H](c3ccccc3)O[C@@H]2COC(=O)CCC(C)=NOCC[C@@H]2C=C[C@H](OC(C)=O)[C@@H](COC(C)=O)O2)cc1,-0.598,0.806 (inactive),0.297,-0.0028,0.654,0.938,0.203,-0.23,-0.0022,-0.997
CN1C(=O)[C@@]2(CCC(=O)OC(C)(C)C)N=C(c3ccc(OCCCO)cc3)O[C@H]2c2ccccc21,0.498,-0.428 (inactive),-0.0694,-0.165,0.337,2.38,0.176,1.27,0.0811,1.09
CO[C@H]1COC(=O)[C@@H]2CCCN2C(=O)[C@@H](C)COC(=O)CC=C[C@@H]1C,-0.414,-0.275 (inactive),-0.0647,-0.0907,-0.329,-0.641,0.359,0.474,1.4,0.75
COC(=O)C1(C)C=C2C(=C(c3ccccc3)C(=O)C2C)CN1 (stereo not given),0.226,-0.107 (inactive),-0.128,0.0633,0.479,0.895,-0.368,-0.999,-0.368,-1.06
COc1ccc(O[C@H]2C=C[C@@H](c3ccccc3)O[C@@H]2COC(=O)CCC(C)=NO[C@@H](C)c2cc(-c3c(C)cc(C)cc3C)no2)cc1,-0.0567,-0.314 (inactive),-0.187,-0.153,-0.505,-0.451,-0.522,-0.822,-0.654,-1.63
COCCCNC(=O)[C@@]1(C)c2ccccc2C(=O)N(Cc2ccc(OC(F)(F)F)cc2)[C@H]1c1ccc(CO)cc1,-0.881,-0.17 (inactive),-0.271,-0.0836,0.174,0.125,0.884,-1.22,-0.654,-0.836
CC(CCN1CCc2nc(-c3ccccc3)c(-c3ccccc3)cc2C1)=NO[C@@H](C)c1cn([C@H](CO)Cc2ccccc2)nn1,0.908,0.715 (inactive),0.0242,-0.117,0.526,-0.478,-0.208,-0.163,0.0808,-0.602
Cc1cc2c(nc1C)CCCN2CC(C)ON=C1[C@H]2CCn3c(=O)n(-c4ccccc4)c(=O)n3[C@H]2[C@H](O)[C@@H]2O[C@H]12 (stereo not given in full),0.243,0.506 (inactive),0.173,-0.0535,0.171,0.198,0.136,1.24,0.647,0.367
CCN(CC)c1ccc(N2CC=CC34O[C@@H]5/C=C\CCC(C)OC(=O)C5[C@H]3C(=O)N(CCCO)[C@@H]4C2=O)cc1 (stereo not given in full),-0.909,0.589 (inactive),-0.185,-0.189,0.868,-0.368,-0.0197,-0.383,-0.618,-0.608
CCOC(=O)CCN1C(=O)[C@H]2[C@H]3[C@H](O)[C@H](O)CC(=O)[C@H]3CC[C@H]2C1=O,0.132,0.466 (inactive),0.0282,-0.0986,-0.214,0.197,-0.386,0.321,0.454,0.528
COCCOC(=O)N1C(=O)[C@@]2(c3cc(C#CC4(O)CCCCCC4)ccc31)[C@H](C(=O)N1CCN(c3ncccn3)CC1)[C@H]1C(=O)O[C@H](c3ccccc3)[C@H](c3ccccc3)N1[C@@H]2c1ccc(OCCO)cc1,0.408,-0.108 (inactive),0.178,-0.112,0.375,0.714,0.857,1.3,0.659,1.18
CC(C)CON=C1C[C@@H](O)[C@@H](O)[C@@H]2[C@@H]3C(=O)N(C[C@@H]4CCCO4)C(=O)[C@@H]3CC[C@H]12,-0.3,-0.311 (inactive),-0.101,-0.0659,0.0765,0.737,-0.193,0.697,-0.0163,0.12
